SMARCA2 activ: SMARCA2 (BRM) function activators, primary screen, cell-based, luminescence, high throughput; MG213 cells, MMTV-luciferase reporter, dexamethasone, overnight; activation, % at 9.1 µM; 1% of 370,000 active; in the data active means activation above about 7.8%;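 further: 0% = vehicle wells and 100% = reference activator wells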
FGF22 binding: binders of human FGF22 protein, primary screen, FGF22 synaptogenesis inhibitor project, biophysical, thermal shift, single point; Fibroblast growth factor 22 (Homo sapiens), Q9HCT0; recombinant FGF22 thermal shift, SYPRO orange fluorescence; percent of sucrose octasulfate shift, DMSO zero; activity (Tm shift, normalised), % at 9.99 µM; 1.5% of 340,000 active; AID 651658, 2012;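 active means mean Tm shift, scaled 0 neutral to 100 positive control, at about 1.3% or above, every replicate too, limit read from the data; inconclusive means no clear call, values can overlap the other calls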
esBAF inh: Bmi1 luciferase reporter increase in mESCs, primary screen, esBAF inhibitor project, mouse ES cells, Bmi1 luciferase knock-in, single point; reporter increase, % at 12.5 µM; AID 602393, 2012; 24 h; 100% = twice the neutral-well signal; 2% of 350,000 active; in the data active means activation above about 40%; inconclusive means no clear call, values can overlap the other calls;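 further: 0% = median of the plate's neutral control wells and 100% = double that signal; a rise in the Bmi1 reporter signal indicates esBAF inhibition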
MITF TRPM1 HTS: activators of MITF-driven TRPM1 promoter reporter, primary screen, cell-based, SK-MEL-5, luciferase, single point; SK-MEL-5 TRPM1-promoter luciferase, 24 h; % of positive control, neutral wells = 0; activation, % at 12.5 µM; 0.75% of 300,000 active; AID 588334, 2011;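 active means mean activation of at least 80% with every replicate also reaching 80%; inconclusive means mean reaches 80% but some replicate falls short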;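 further: 0% = neutral control wells and 100% = parthenolide positive control wells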
MLL AF4-AF9 inh: inhibitors of AF4 peptide binding to AF9, primary screen, biochemical, AlphaScreen, biotin-AF4 peptide, FLAG-AF9, single point; Protein AF-9 (Homo sapiens), P42568; inhibition, % at 10 µM; 0.47% of 350,000 active; AID 651704, 2012;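 active means every replicate reaching a set inhibition limit, whatever the replicate mean, cut at about 25% in these data; inconclusive means mean inhibition reaches that limit but some replicates miss it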;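 further: 0% = plate neutral control median and 100% = total signal loss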
Target sequence (P42568 whole entry, looked up): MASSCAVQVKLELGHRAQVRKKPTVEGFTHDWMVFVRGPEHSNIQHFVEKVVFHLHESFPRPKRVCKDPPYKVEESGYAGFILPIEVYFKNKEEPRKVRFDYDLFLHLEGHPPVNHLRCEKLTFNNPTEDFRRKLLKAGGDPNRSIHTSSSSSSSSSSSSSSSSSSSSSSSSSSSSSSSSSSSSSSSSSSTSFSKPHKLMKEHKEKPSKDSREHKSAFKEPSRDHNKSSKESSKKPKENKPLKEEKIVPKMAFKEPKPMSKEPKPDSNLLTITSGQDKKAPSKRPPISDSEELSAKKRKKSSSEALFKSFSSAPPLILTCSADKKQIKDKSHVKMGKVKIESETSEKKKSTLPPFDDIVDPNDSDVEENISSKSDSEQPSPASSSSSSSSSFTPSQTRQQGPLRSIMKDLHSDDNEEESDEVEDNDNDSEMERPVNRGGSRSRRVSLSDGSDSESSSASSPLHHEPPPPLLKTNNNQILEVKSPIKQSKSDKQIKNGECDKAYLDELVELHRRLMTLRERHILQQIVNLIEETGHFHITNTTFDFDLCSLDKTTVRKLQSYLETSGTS
Wnt act: Wnt/beta-catenin pathway activators, primary screen, cell-based, plate reader, single point | Wnt/beta-catenin reporter cell assay, activator | activation, % at 9.35 µM | 1.2% of 300,000 active | AID 743398, 2014; in the data active means activation above about 30%, passing the limit was not always enough; inconclusive means no clear call, values can overlap the other calls;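 further: 0% = neutral control wells and 100% = positive control wells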
* marks the source's active call; other numbers are inactive results; ? = inconclusive; . = not tested or not shown. In the library only some 4.3% were active in any assay of this set; here they are far more common.

SMILES	SMARCA2 activ	FGF22 binding	esBAF inh	MITF TRPM1 HTS	MLL AF4-AF9 inh	Wnt act
CCc1cccc(NC(=O)C2CCN(S(=O)(=O)c3ccc4[nH]c(=O)ccc4c3)CC2)c1	-1	0	1	.	40*	-3
CCCCSc1ncc(C(=O)OCC)c(N)n1	1	.	32	112*	.	.
Cc1cc(C)n2nc(-c3cccc(Br)c3)cc2n1	4	0	?	12	-3	-4
COCCNC(=O)C(=O)Nc1ccc(Br)cc1	3	.	49*	27	.	.
COc1ccccc1-c1cnc2c(c1)C(=O)N([C@@H](C)CO)C[C@@H](C)[C@H](CN(C)Cc1ccccc1)O2	.	0	-2	.	-2	.
COc1ccc2c(c1)Cc1sc(NC(=O)c3cccs3)nc1-2	0	.	83*	48	.	.
C[C@H]1CN([C@@H](C)CO)C(=O)c2cc(C#Cc3ccccn3)cnc2O[C@H]1CN(C)C(=O)c1ccccn1	.	0	-1	.	-4	.
O=C(Oc1ccc(-c2ccccc2)cc1)N1CCCCC1	6	.	?	127*	.	.
O=S(=O)(Nc1ccccc1)c1ccc(-c2cnc(C3CC3)o2)cc1	-3	0	-1	-27	-1	-1
CN(C)S(=O)(=O)c1ccc(C(=O)NCC(=O)N/N=C/c2ccccc2)cc1	3	44*	-8	1	-2	-10
CC(C)c1ccc(Nc2ncc3c(n2)CCN(C(=O)Nc2ccc(F)c(Cl)c2)C3)cc1	-1	0	56*	.	1	-2
CC(C)CC(=O)Nc1ccc2oc(-c3ccncc3)nc2c1	5	.	67*	69	2	16
Cn1cccc1-c1nc2ccc([N+](=O)[O-])cc2[nH]1	5	0	?	99*	10	14
COCC(=O)Nc1ccc2c(c1)OC[C@@H](C)N(C(=O)C1CCCC1)C[C@H](C)[C@@H](OC)CN(C)C2=O	.	.	-3	.	.	.
COc1ccc(NC(=O)Nc2ccc3c(c2)CC(=O)N([C@H](C)CO)C[C@@H](C)[C@H](CN(C)S(=O)(=O)c2ccccc2)O3)cc1	.	-1	2	.	-1	.
CS(=O)(=O)c1ccc(Cl)c(NC(=O)Cc2c(Cl)cccc2Cl)c1	2	0	1	16	-2	-5
COc1ccc(NC(=O)N(C)C[C@@H]2Oc3ccc(NS(=O)(=O)c4ccccc4)cc3C(=O)N([C@H](C)CO)C[C@@H]2C)cc1	.	0	1	.	-2	.
C[C@@H]1CCCCO[C@H](CN(C)Cc2ccc(C(F)(F)F)cc2)[C@@H](C)CN([C@H](C)CO)C(=O)c2cc(N(C)C)ccc2O1	.	.	-12	.	11	.
O=C(OCCC12CC3CC(CC(C3)C1)C2)c1ccc(NCc2cc(O)ccc2O)cc1	-12	0	.	-66	28*	-3
COC(=O)[C@@]1(CCS(=O)(=O)c2ccccc2)N=C(c2ccc(OCCCO)cc2)O[C@H]1c1ccccc1CN=[N+]=[N-]	.	-1	.	.	6	.
O=C(NCCc1ccc(F)cc1)c1cccs1	6	.	65*	29	.	11
C[C@@H]1CN([C@H](C)CO)C(=O)Cc2cc(NC(=O)C3CCCCC3)ccc2O[C@H]1CN(C)C(=O)Nc1ccc2c(c1)OCO2	.	0	52*	.	-1	.
CCN1C(=O)/C(=C/c2ccc(N3CCCC3)cc2)NC1=S	-2	.	49*	49	.	16
C#CCN1CCc2onc(-c3ccccc3OC)c2C1=O	-3	43*	-2	.	2	-1
C[C@@H]1CN([C@@H](C)CO)C(=O)c2cc(NC(=O)C3CCCCC3)ccc2O[C@H]1CN(C)Cc1ccccc1	.	1	2	.	0	.

Source: PubChem
